We go through 97 compounds from PubChem BioAssay AID1852 (Sanford-Burnham Center for Chemical Genomics, 2009).

Among all 2,500 compounds or so, about 1,100 (44%) were called active.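 The calls were made as follows: active = inhibition above 50% at 4 µM in the single-point screen; inactive = inhibition of 50% or less.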 The set was probably picked from earlier hits. The list shows a part of the results.

The nature of this test: TNF-a-driven NF-kB reporter inhibitors, primary screen, selectivity assay for NOD1/NOD2 signaling inhibitor project, cell-based, HEK293T NF-kB-Luc, luminescence (AID 1852). The following applies: TNF-a induced, 14 h, at 4 µM, active compounds read high.
In general, inhibition refers to the relative decrease from the control value, in per cent. For `CCOC(=O)c1ccc2nc(Nc3nc4ccc(F)cc4s3)sc2c1`, the inhibition was -87.4% (inactive).
Turning to `O=[N+]([O-])c1cc(/C=N/Nc2nc3ccccc3[nH]2)c(O)cc1O`, the inhibition was 66.5% (active).
Then `CS(=O)(=O)c1ccc(Sc2nc3ccccc3s2)c([N+](=O)[O-])c1`, with -1.5% (inactive); and `O=C(Nc1nc(-c2ccccc2)cs1)c1ccc2c(=O)n3c(nc2c1)CCCCC3`, with 106% (active).
As for `Oc1ccc(/C=N/Nc2nccnc2Cl)c(O)c1`, the inhibition is 39.8% (inactive).
`COc1ccc(NC(=O)c2c(Nc3ccccc3)sc(C(=O)c3ccc(F)cc3)c2N)cc1`: the inhibition was 10% (inactive).
To `Cc1c(-c2ccccc2)oc2c(C(=O)N3CCN(c4ccc([N+](=O)[O-])cc4)CC3)cccc2c1=O` belongs 60.9% (active); to `O=C(Nc1nc2ccccc2[nH]1)c1cc(F)cc(F)c1`, 80.3% (active); to `O=C(CNC(=O)OCc1ccccc1)Oc1cc2oc(=O)cc(-c3ccccc3)c2cc1Cl`, 83.1% (active).
For `CC(C)(C)c1ccc(C(=O)N2CCCCCC2=O)cc1`, the inhibition is 69.6% (active).
To `CC(=O)c1cccc(NS(=O)(=O)c2ccc(-c3cnc(C4CC4)o3)cc2)c1` belongs 66.3% (active); to `CC(=O)Nc1ccc(S(=O)(=O)NCc2nc(-c3ccccc3C)no2)cc1`, -15.1% (inactive).
Take `O=C(Nc1ccc(CN2CCOCC2)cc1)c1ccc(-c2ccc(Cl)cc2Cl)o1`: the inhibition was 44.2% (inactive).
With `Cc1cc(C(=O)COC(=O)c2ccccc2Br)c(C)n1CC1CCCO1` (configuration not stated), the inhibition is -5.9% (inactive).
To `O=C(COc1ccc(Cl)cc1)Nc1nc(-c2ccc(S(=O)(=O)N3CCOCC3)cc2)cs1` belongs 26.4% (inactive); to `Cc1ccc(S(=O)(=O)Nc2ccccc2/C=N/c2nc3ccccc3n2C)cc1`, 89.4% (active).
Then `COC(=O)c1ccc2c(=O)[nH]c(CCl)nc2c1`, with 43.1% (inactive).
For the compound `COc1ccc(-c2cc(C(F)(F)F)nc(S(=O)(=O)CCCC(=O)Nc3cccnc3Cl)n2)cc1OC`, the inhibition is 88.1% (active).
Regarding `Cc1nc(SCC(=O)Nc2nc3ccccc3s2)c(C#N)c(C)c1C`, the inhibition was 61.7% (active).
To `CCC(C)[C@@H](NC(=O)OC(C)(C)C)c1nnc(S(=O)(=O)Cc2cccc(C)c2)o1` (some centres not stated) belongs 45.7% (inactive).
For `CC(=O)c1ccc(Sc2nnnn2-c2ccccc2)c([N+](=O)[O-])c1`, the inhibition was 61.3% (active).
Then `C/C(=N\NC(=O)c1n[nH]c2c1CCC2)c1cccs1`, with 46.3% (inactive).
Consider `CCOc1ccc2[nH]c3c(NCCc4ccc(OC)c(OC)c4)ncnc3c2c1`, for which the inhibition is 39.1% (inactive).
Then `Nc1cc2ccncc2c2ccccc12`, with 90.8% (active); and `O=[N+]([O-])c1ccc(/C=N/NC(=S)Nc2ccc(Cl)cc2Cl)s1`, with 31.8% (inactive); and `Cc1oc2c(c1C(=O)c1ccccc1)C(=O)C(=O)c1ccccc1-2`, with 104% (active).
Take `Cc1ccc([N+](=O)[O-])cc1N=Nc1c(-c2ccc([N+](=O)[O-])cc2)[nH]n(C(N)=S)c1=O`: the inhibition was 80.4% (active).
On to `Fc1ccc(CNc2ncnc3cc(Cl)ccc23)cc1`, for which the inhibition was 39.9% (inactive).
To `CCC(=O)NC(/C=C/c1ccccc1)c1cc([N+](=O)[O-])c2cccnc2c1O` (configuration not stated) belongs 81.6% (active); to `CC(=O)Nc1ccc(C(=O)Nc2nc(-c3cc(C)n(Cc4ccccc4)c3C)cs2)cc1`, 20.1% (inactive).
To `CC(=O)c1c(C)oc2ccc(N(C(C)=O)S(=O)(=O)c3ccc(F)cc3C)cc12` belongs -8.7% (inactive).
Then `COc1ccc(S(=O)(=O)Nc2ccc(OCC(=O)O)cc2)c2ccccc12`, with -2.2% (inactive); and `Cn1cc([N+](=O)[O-])c(C(=O)Nc2cc(Oc3ccccc3)cc([N+](=O)[O-])c2)n1`, with 73.2% (active); and `CCOC(=O)C1(Cc2ccccc2C)CCCN(C(=O)CN2C(=O)CSC2=O)C1` (configuration not stated), with 31.1% (inactive).
`CC(C)N1C(=O)/C(=C/c2nc3ccccc3c(=O)n2-c2ccccc2)c2ccccc21`: the inhibition was 43.6% (inactive).
For `O=C(N/N=C/c1ccccn1)c1cc(-c2ccc(Br)cc2)nc2ccccc12`, the inhibition was 105% (active).
Then `O=C(Nc1ccc(F)cc1)c1nn(-c2ccccc2)c(=O)cc1Cl`, with -30.5% (inactive).
Then `c1ccc(C2=Nn3c(nnc3-c3ccncc3)SC2)cc1`, with 70.9% (active).
Then `CC(C)NC(=S)NC(c1ccccc1)(c1ccccc1)c1ccccc1`, with 19.3% (inactive); and `O=C(N/N=C/c1ccccn1)c1ccc(Cl)c(Cl)c1`, with 101% (active).
For the compound `Cc1cc(C(=O)CSc2nc3ccccc3c(=O)n2C)c(C)n1Cc1ccc2c(c1)OCO2`, the inhibition is 69.5% (active).
As to `CCC(C)(C)c1ccc(OCCCC[n+]2cccc(C)c2C)c(C(C)(C)CC)c1`, the inhibition was 18.8% (inactive).
To `O=C(NCc1ccccc1)c1sc(=S)n2c1[nH]c(=O)c1ccccc12` belongs 73.6% (active); to `C(=N\c1ncnc2sccc12)/NOCc1ccccc1`, 28.6% (inactive); to `O=C(NC1CCCCC1)C(c1cccnc1)N(C(=O)CCl)c1ccccc1Cl` (configuration not stated), 58.7% (active).
Turning to `O=C(CSCc1ccccc1Cl)N1CCN(c2ccccn2)CC1`, the inhibition is -30.9% (inactive).
To `CC1CN(CCCCOc2ccc(Cl)c3ccccc23)CC(C)O1` (configuration not stated) belongs 8.2% (inactive).
In the case of `COc1cc(/C=N/NC(=O)c2ccc(-c3ccccc3)cc2)cc(OC)c1OC`, the inhibition was 63.8% (active).
On to `COc1cc(/C=C2/C(=O)NN(c3cccc(Cl)c3)C2=O)cc(Br)c1O`, for which the inhibition is 0.8% (inactive).
To `O=C(NCCCSc1ccccc1)c1cc(Cl)ccc1O` belongs 80.1% (active); to `COc1ccc2cc3c(N)nn(C(=O)C4CCC(C(C)(C)C)CC4)c3nc2c1` (configuration not stated), 104% (active); to `CCS(=O)(=O)c1ncc(Cl)c(C(=O)Nc2ccc(S(=O)(=O)N(C)c3ccccc3)cc2)n1`, 88.3% (active).
To `CCC(NC(=O)c1ccc2nc(Cc3ccc(OC)cc3)oc2c1)c1ccncc1` (configuration not stated) belongs 34% (inactive); to `COc1cc(/C=C/C(=O)c2ccc(C)cc2)ccc1OCC#N`, 19.5% (inactive); to `Cc1cccc(Nc2ncnc3onc(-c4cccc(Cl)c4)c23)c1C`, 15.5% (inactive).
To `O=C(NC(=S)N1CCN(c2ccc(C(F)(F)F)cc2[N+](=O)[O-])CC1)c1cccs1` belongs 101% (active); to `CCCCn1c(SCC(=O)Nc2nnc(C(C)C)s2)nc2c1c(=O)n(C)c(=O)n2C`, 54.3% (active).
Regarding `O=Cc1[nH]c2ccccc2c1N(C(=O)CCl)c1ccccc1`, the inhibition was 31.9% (inactive).
Then `O=C(CCl)Nc1ccccc1C(=O)NCc1ccccc1`, with -4% (inactive).
To `O=S1(=O)C=C(Sc2nnc(-c3ccccc3)o2)c2ccccc21` belongs 70.6% (active); to `CCn1c(=O)cc(SCC(=O)Nc2ccc(C)cn2)c2ccccc21`, 35.4% (inactive).
Then `O=C(c1ccc(S(=O)(=O)Cc2ccccc2Cl)c([N+](=O)[O-])c1)N1CCN(c2ccccn2)CC1`, with 58.6% (active).
As to `CCOc1ccc2nc(NC(=O)c3ccccn3)sc2c1`, the inhibition was 102% (active).
To `COc1ccc(-c2csc3ncnc(NCCO)c23)cc1` belongs 49.8% (inactive).
To `Cc1ccc(NS(=O)(=O)c2cc(NC(=O)c3ccc4c(c3)NC(=O)CS4)ccc2Cl)c(C)c1` belongs -2.2% (inactive).
As for `O=[N+]([O-])c1ccc(O)c(/C=N/Nc2ccc(Cl)nn2)c1`, the inhibition is 70.3% (active).
Then `O=C1C=C(N2CCOCC2)c2ccccc2C1=O`, with 23.7% (inactive).
Consider `Cc1ccc2oc(/N=C(\N)NC(=O)C(C)(C)C)nc2c1`, for which the inhibition is 40.4% (inactive).
To `COCCn1c(C)cc(C(=O)COC(=O)c2cccc(O)c2)c1C` belongs 81.1% (active); to `Cc1ccc(-n2c(-c3ccc(Br)cc3)c[n+]3c2CCc2ccc4cccnc4c2-3)cc1`, 85% (active); to `CCOC(=O)c1c(C)[nH]c(C)c1C(=O)CSc1nc2ccccc2c(=O)n1-c1ccc(CC)cc1`, -1.6% (inactive).
To `O=C(NCCc1ccccc1)c1ccc2c(c1)OCCCO2` belongs 100% (active); to `Cc1cc(C(=O)NC2CCCc3c2cnn3-c2ccc(C(C)(C)C)cc2)nn1C` (configuration not stated), 68.8% (active).
Then `COc1ccc(-[n+]2c(C)cc(/C=C3\Sc4ccccc4N3C)cc2C)cc1`, with 67% (active).
Consider `COCCNC(=S)N(CCc1c(C)[nH]c2ccc(C)cc12)Cc1cc(OC)c(OC)c(OC)c1`, for which the inhibition is 19.3% (inactive).
Take `Cn1nccc1C(=O)NC1CCCc2c1cnn2-c1ccc(F)cc1F` (configuration not stated): the inhibition was 39.9% (inactive).
In the case of `O=[N+]([O-])c1cc(-c2nc3nc4ccccc4nc3n2CCc2ccccc2)cc([N+](=O)[O-])c1`, the inhibition was -12.4% (inactive).
Consider `COc1cccc(OCCOc2ccc(/C=C3/SC(=S)NC3=O)cc2)c1`, for which the inhibition is -114% (inactive).
Then `Cc1cccc(N2CCN(C(=S)NCCc3ccccc3)CC2)c1C`, with -31.3% (inactive); and `COc1cc(/C=C/c2ccc3cccc(O)c3n2)cc(OC)c1OC`, with 105% (active); and `O=C(N/N=C/c1ccccn1)c1cc([N+](=O)[O-])cc([N+](=O)[O-])c1`, with 96.4% (active).
To `COc1ccc(OC)c(Nc2c3c(nc4ccccc24)CCC3)c1` belongs 49.6% (inactive).
Turning to `Cc1nc(N2CCN(c3ccccn3)CC2)c2c(C)c(C(=O)N3CCN(c4ccccc4F)CC3)sc2n1`, the inhibition was -27.6% (inactive).
Consider `Brc1ccc2ncnc(Nc3cccc4ccccc34)c2c1`, for which the inhibition was 104% (active).
To `O=S(=O)(NCC1CCCO1)c1ccc(-c2ccc(S(=O)(=O)NCC3CCCO3)cc2)cc1` (configuration not stated) belongs 34.8% (inactive); to `O=C(NCc1ccccc1)C1=C[C@@H](c2csc3ccccc23)C[C@@H](OCCCCO)O1`, 69.1% (active); to `Cn1c(/C=C/c2ccc(Br)cc2)c([N+](=O)[O-])c(=O)n(C)c1=O`, -12.1% (inactive).
Consider `O=C(COC(=O)c1ccccc1C(=O)c1ccc(Cl)c([N+](=O)[O-])c1)NC1CC1`, for which the inhibition was 73.1% (active).
As for `Nc1c(Cl)ncnc1N/N=C/c1ccccn1`, the inhibition is 109% (active).
Turning to `N#C/C(=C\c1ccc(O)c([N+](=O)[O-])c1)c1nc2ccccc2s1`, the inhibition was 76.9% (active).
For `Cc1c(Nc2c3ccccc3nc3ccccc23)c(=O)n(-c2ccccc2)n1C`, the inhibition was 27.4% (inactive).
`CC(C)c1ccc(-c2csc(NC(=O)c3cccs3)c2C(=O)O)cc1`: the inhibition is 16.6% (inactive).
To `COc1cccc(/C=N/NC(=O)c2ccc(-c3ccccc3)cc2)c1O` belongs 70% (active); to `N#C/C(=C(/O)COC(=O)CSc1ccc2ccccc2c1)c1nc2ccccc2[nH]1`, 90.4% (active); to `COc1cccc(N(C(=O)CCl)C(C(=O)NCCc2ccccc2)c2cccs2)c1` (configuration not stated), 81.5% (active).
Then `O=C(N/N=C/c1ccc([N+](=O)[O-])o1)c1cc2ccccc2o1`, with 52.9% (active).
Turning to `COc1ccc(C2=Nn3c([n+](C)c4ccccc43)SC2)cc1`, the inhibition was 32.8% (inactive).
